D1 antag – Antagonist of Human D 1 Dopamine Receptor: qHTS | D(1A) dopamine receptor (Homo sapiens), P21728 | HEK293 TREx D1 cells, calcium flux, dopamine EC80; hits give low values | activity change, negative = inhibition, % at 10 µM | 360,000 compounds, 3.2% hits; in the data active = activity change below about -30%; note: % is set by controls: 0 for no effect and ±100 for the full control effect
Target sequence (P21728 whole entry, looked up): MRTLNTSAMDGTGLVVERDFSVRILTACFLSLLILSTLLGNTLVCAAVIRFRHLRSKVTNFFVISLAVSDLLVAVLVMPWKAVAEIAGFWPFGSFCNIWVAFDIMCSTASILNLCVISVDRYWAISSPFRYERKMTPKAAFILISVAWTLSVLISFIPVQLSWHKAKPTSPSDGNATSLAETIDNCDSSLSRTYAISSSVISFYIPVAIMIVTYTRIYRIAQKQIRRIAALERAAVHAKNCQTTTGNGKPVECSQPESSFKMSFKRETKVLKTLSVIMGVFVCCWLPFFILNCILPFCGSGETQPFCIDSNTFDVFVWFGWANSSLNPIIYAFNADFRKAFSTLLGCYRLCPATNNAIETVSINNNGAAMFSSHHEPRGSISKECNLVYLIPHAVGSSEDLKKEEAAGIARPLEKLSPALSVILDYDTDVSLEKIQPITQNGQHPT
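Using tetracycline-induced force-coupled D1 Hek293 cells and a calcium dye, signals were followed for 180 s after compound, then for 180 s after EC80 dopamine, to detect inhibitors.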
D1 agonist – Allosteric Agonists of the Human D1 Dopamine Receptor: qHTS. D(1A) dopamine receptor (Homo sapiens), P21728. HEK293 T-REx D1 cells, calcium flux, agonist mode. activation, % at 2 µM. 360,000 compounds, 1% hits; note: 0% is about no effect
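Tetracycline-induced HEK293 TREx D1 cells, force-coupled to calcium signalling, were dye-loaded with a no-wash calcium kit. Compound was pin-added after a 10 s baseline. Fluorescence was read kinetically at 1 cycle/s for 180 s, with calcium rises flagged as agonism.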
TRHR enhancer – qHTS for Small Molecule Agonists and Allosteric Enhancers of Human TRH Receptor: Primary Screen for Enhancers; Thyrotropin-releasing hormone receptor (Homo sapiens), P34981; TRHR cells, fluo-8 calcium fluorescence, EC20 TRH enhancement; enhancement, % at 2 µM; 360,000 compounds, 0.66% hits; in the data active = enhancement above about 30%; note: 0% is about no effect
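Enhancer read-out: after compound pinning and an initial kinetic agonist-mode read, an EC20 of TRH (10 nM final) was injected and fluo-8 calcium signal (Ex 480/Em 530) followed at 1 s/cycle for 100 cycles in TRHR-expressing cells.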
GRP78 ERSR act – qHTS for Inducers of the Endoplasmic Reticulum Stress Response (ERSR) in Human Glioma: qHTS | U87-MG GRP78 promoter luciferase reporter, 16 h | Potency, µM, for the others: top-dose activation, hits mostly activators | 420,000 compounds, 0.02% hits; active = well fitted activation curve with a large enough effect; inconclusive = small, poorly fitted or top-dose-only effect; inactive = no such curve, though single readings can be large or run the other way; note: potency is the fitted concentration of half-maximal effect; series mostly up to about 76 µM; % of control where 0% means no effect; nearly all actives have a fitted effect of over 35% in size
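ERSR induction read as luciferase luminescence (Bright-Glo, 10 min at room temperature) in stably transfected human U87-MG glioma cells exposed to compounds for 16 h, using GRP78 as sensor.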
D1 PAM – Potentiators of Human D1 Dopamine Receptor: qHTS; D(1A) dopamine receptor (Homo sapiens), P21728; HEK293 TREx D1 cells, calcium flux, dopamine EC20 potentiation; potentiation, % at 10 µM; 360,000 compounds, 0.036% hits; AID 504651, 2011; in the data active = potentiation above about 30%; note: 0% is about no effect
TRHR ag – qHTS for Small Molecule Agonists and Allosteric Enhancers of Human TRH Receptor: Primary Screen for Agonists | 360,000 compounds, 0.18% hits | Thyrotropin-releasing hormone receptor (Homo sapiens), P34981 | TRHR cells, calcium flux fluo-8, FDSS agonist mode | activation, % at 2 µM; note: 0% is about no effect
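Fluo-8-loaded TRHR cells; 10 s baseline, compound added, kinetic Ca2+ fluorescence read 1/s, agonist mode.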
* marks the source's active call; other numbers are inactive results; ? = inconclusive; . = no result shown. Sampled rows, rich in hits. Any-hit rate of the full collection: about 4%. Cut-off read from the data, not from the text of the source, unless noted: active = activation above about 30%; inactive = the rest.

SMILES	D1 antag	D1 agonist	TRHR enhancer	GRP78 ERSR act	D1 PAM	TRHR ag
Cc1ccc(C)c(NC(=O)CN(C)C(=O)c2ccc(-c3cccc(C(F)(F)F)c3)o2)c1	19	5	37*	6%	-5	0
CCOC(=O)c1cc(C(=O)NN)c(C)nc1C	-87*	3	2	-5%	-5	-1
C#CC[N+](CC)(CC)CC#Cc1cccc(Cl)c1	-17	1	-3	-7%	-3	0
Cc1ccc(/C=N/n2c(C)cc(C)c(C#N)c2=O)o1	-4	1	0	-2%	-6	-1
O=C(CSC(=S)N1CCCC1)N(Cc1nnc(-c2ccccc2Cl)o1)C1CC1	-67*	5	-1	-4%	.	0
O=S(=O)(c1ccccc1)N1CCN(c2ccnc3cc(Cl)ccc23)CC1	-41*	7	-2	-4%	10	0
CC(C)CCc1c(O)nc(SCC(=O)N2CCCCCC2)[nH]c1=O	0	2	-9	.	-7	0
CSc1nnc(NC(=O)c2nc(S(=O)(=O)Cc3cccc(C)c3)ncc2Cl)s1	2	1	-1	-19%	-2	0
Nc1c(Cl)cc(C2=NCCn3c2c2ccc([N+](=O)[O-])cc2[n+]3[O-])cc1Cl	-33*	1	0	-4%	-10	0
CC(C)NC(=S)N1CCN(C/C=C/c2ccccc2)CC1	10	6	-1	-1%	-3	0
COc1ccc2cc1Oc1ccc(cc1)C[C@H]1c3cc(c(OC)cc3CCN1C)Oc1c(OC)c(OC)cc3c1[C@H](C2)N(C)CC3	-13	9	-4	-5%	-8	1
CCOC(=O)C1=C(C)NC2=C(C(=O)c3ccccc32)C1c1ccc([N+](=O)[O-])o1 (configuration not stated)	-73*	1	2	-2%	-10	-1
CCCN1CCC(=O)N([C@H](CSc2ccc(OC)cc2)Cc2ccccc2)CC1	22	2	0	0%	0	-1
Cc1cc(C)c(NC(=O)C2=COCCO2)c(C)c1	-33*	0	11	-1%	-7	0
CCOc1ccc(-n2c(=O)c3c(C)c(C)sc3n(Cc3cc(=O)n4cc(Cl)ccc4n3)c2=O)cc1	-42*	-1	9	.	1	-1
Cc1cc(=O)[nH]c(SCC(=O)c2ccc(C(C)C)cc2)n1	-21	6	-9	6%	-10	0
COC(=O)C1=CNC=C(C(=O)OC)C1c1cccc(OC)c1	8	2	0	-2%	-3	-1
OCCN1CCN(CCCN2c3ccccc3Sc3ccc(C(F)(F)F)cc32)CC1	-106*	38*	15	-10%	.	5
COc1ccccc1N1CCN(C(=O)c2cc3c(s2)-c2ccccc2OC3)CC1	-4	3	-5	-3%	-12	0
CC(=O)N1c2ccc(S(=O)(=O)N(C)Cc3ccccc3)cc2CC1C (configuration not stated)	-11	9	0	-3%	-8	0
COc1ccc(C(=O)Nc2cccc(OCc3cc(=O)n4c5c(sc4n3)CCCC5)c2)cc1	-30*	0	7	1%	0	0
O=C(NNc1ccccn1)C(c1ccccc1)c1ccccc1	-15	3	-3	0%	0	0
CCCCCOC(=O)Cn1c(=O)oc2ccccc21	-17	0	-4	-1%	2	0
CCS(=O)(=O)c1ncc(Cl)c(C(=O)Nc2ccc(S(=O)(=O)N3CCCC(C)C3)cc2)n1 (configuration not stated)	-36*	1	3	-19%	-11	0

Screening data from PubChem.
